The test system of one test is PRKCI. The following applies: concentration: 1 μM, replicates: in singlicate, n = 1.
A further test deals with PRKCQ. The following applies: concentration: 1 μM, replicates: in singlicate, n = 1.
The subject of a further test is PRKD1. The conditions noted are these: concentration: 1 μM, replicates: in singlicate, n = 1.
A further test deals with PRKD2. The conditions noted are these: concentration: 1 μM, replicates: in singlicate, n = 1.
The subject of another test is PRKD3. The conditions noted are these: concentration: 1 μM, replicates: in singlicate, n = 1.
In another test the test system is PRKG1. The following applies: concentration: 1 μM, replicates: in singlicate, n = 1.
A further test relates to PRKG2. The conditions noted are these: concentration: 1 μM, replicates: in singlicate, n = 1.
In another test the test system is T1, PRKR.
T1 construct: gene EIF2AK2
The conditions noted are these: concentration: 1 μM, replicates: in singlicate, n = 1.

Another test deals with PRKX. The conditions noted are these: concentration: 1 μM, replicates: in singlicate, n = 1.
The test system of a further test is PRP4. The following applies: concentration: 1 μM, replicates: in singlicate, n = 1.
In a further test the test system is T2, PYK2.
T2 construct: gene PTK2B
The conditions noted are these: concentration: 1 μM, replicates: in singlicate, n = 1.

The test system of the next test is QSK. The following applies: concentration: 1 μM, replicates: in singlicate, n = 1.
A further test deals with RAF1. The following applies: concentration: 1 μM, replicates: in singlicate, n = 1.
The subject of a further test is RET. The conditions noted are these: concentration: 1 μM, replicates: in singlicate, n = 1.
In the next test the test system is RIOK1. The following applies: concentration: 1 μM, replicates: in singlicate, n = 1.
For the next test, the system named is RIOK2. The following applies: concentration: 1 μM, replicates: in singlicate, n = 1.
The subject of the next test is RIOK3. The following applies: concentration: 1 μM, replicates: in singlicate, n = 1.
The subject of the next test is RIPK1. The conditions noted are these: concentration: 1 μM, replicates: in singlicate, n = 1.
In a further test the test system is RIPK2. The conditions noted are these: concentration: 1 μM, replicates: in singlicate; n = 1.
In another test the test system is RIPK4. The following applies: concentration: 1 μM, replicates: in singlicate, n = 1.

Where “and” joins values, the source holds several entries; their conditions need not be identical. Equal entries are not always repeated. Where two headings read alike, the source gives them in different places.
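Note: KINOMEscan kinase panel screen.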

As for `COc1cc2ncn(-c3cc(OCc4sccc4Cl)c(C(N)=O)s3)c2cc1OC` [GSK448459], the “%Inh” value stood at 10% with PRKCI; 0% with PRKCQ; 0% in the test on PRKD1; 0% with PRKD2; 0% with PRKD3; 14% with PRKG1. Moreover, the “%Inh” value in the test on PRKG2 was 13%; in the test with PRKR, 0%; in the test with PRKX, 0%; in the test with PRP4, 26%; in the test with PYK2, 0%; in the test with QSK, 7%. Besides, the “%Inh” value in the test with RAF1 came out at 12%; in the test on RET, 26%; in the test with RIOK1, 91.8%; in the test with RIOK2, 13%; in the test with RIOK3, 61%; with RIPK1, 0%. The “%Inh” value in the test with RIPK2 amounted to 3%; with RIPK4 it was 15%.

Turning to `NCCNS(=O)(=O)c1ccc(-c2ccnc3[nH]ccc23)cc1` [GSK977617], the “%Inh” value with PRKCI (1 µM) is 56% and 47%; in the test with PRKCQ (1 µM) it was 86% and 70%; in the test with PRKD1 (1 µM) it was 49% and 33%; in the test with PRKD2 (1 µM), 51% and 23%; in the test with PRKD3 (1 µM), 45% and 33%; in the test on PRKG1 (1 µM), 97.6% and 96.7%. Besides, the “%Inh” value in the test with PRKG2 (1 µM) was 98.6% and 98%; with PRKR (1 µM), 52% and 42%; in the test with PRKX (1 µM), 94.7% and 92.2%; with PRP4 (1 µM), 28% and 20%; with PYK2 (1 µM) it was 31% and 21%; in the test with QSK (1 µM) it was 6% and 15%. Also, the “%Inh” value in the test with RAF1 (1 µM) is 2% and 0%; in the test with RET (1 µM), 28% and 19%; with RIOK1 (1 µM), 91.4%; with RIOK2 (1 µM) it was 93.8% and 88%; in the test with RIOK3 (1 µM) it was 78% and 84%; with RIPK1 (1 µM), 9% and 8%. Also, the “%Inh” value was 0% in the test on RIPK2; 50% and 29% with RIPK4 (1 µM).

Consider `N#Cc1ccc(-c2cc(-c3c[nH]nc3-c3ccccn3)ccn2)cc1` [GW693028], for which the “%Inh” value in the test on PRKCI was found to be 0%; in the test on PRKCQ, 15%; with PRKD1, 63%; with PRKD2, 40%; in the test with PRKD3 it was 0%; in the test with PRKG1, 0%. Also, the “%Inh” value was found to be 0% with PRKG2; 0% in the test on PRKR; 2% in the test with PRKX; 41% in the test on PRP4; 0% in the test on PYK2; 12% in the test on QSK. Besides, the “%Inh” value in the test with RAF1 is recorded as 1%; in the test with RET, 12%; with RIOK1, 0%; in the test with RIOK2 it was 0%; in the test with RIOK3 it was 0%; in the test with RIPK1, 0%. For the same compound, the “%Inh” value in the test with RIPK2 came out at 49%; in the test with RIPK4, 5%.

For the compound `COc1cc2c(cc1OC[C@@H](O)CO)ncc1c3ccc(C#N)cc3[nH]c21`, the “%Inh” value with PRKCI, in the test on PRKCQ, in the test with PRKD1, in the test on PRKD2, with PRKD3 and in the test on PRKG1 was 0% throughout. The “%Inh” value is 0% in the test on PRKG2; 0% in the test on PRKR; 0% in the test on PRKX; 9% in the test on PRP4; 0% with PYK2; 8% in the test on QSK. The “%Inh” value in the test with RAF1 was determined as 21%; in the test on RET, 52%; in the test on RIOK1, 65%; in the test with RIOK2 it was 0%; with RIOK3, 76%; in the test on RIPK1, 0%. The “%Inh” value in the test on RIPK2 and in the test on RIPK4 was 0% each time.

Take `Cc1cccc(-c2nc(-c3ccc(S(C)(=O)=O)cc3)sc2-c2ccncc2)c1`: the “%Inh” value in the test with PRKCI is on record as 0%; with PRKCQ, 9%; in the test on PRKD1, 0%; with PRKD2 it was 0%; with PRKD3, 0%; in the test on PRKG1 it was 0%. The “%Inh” value came out at 0% in the test on PRKG2; 2% in the test on PRKR; 1% in the test with PRKX; 6% with PRP4; 2% in the test on PYK2; 8% in the test on QSK. Further, the “%Inh” value in the test on RAF1 is 25%; in the test with RET, 14%; in the test on RIOK1, 19%; in the test with RIOK2 it was 27%; with RIOK3, 0%; in the test on RIPK1, 0%. The “%Inh” value amounted to 59% in the test with RIPK2 and 0% with RIPK4.

Take `Fc1ccc(-c2ncn(CCCN3CCOCC3)c2-c2cccnc2)cc1` [SB-211743]: the “%Inh” value with PRKCI is listed as 23%; in the test with PRKCQ it was 0%; in the test with PRKD1, 0%; with PRKD2 it was 6%; in the test on PRKD3 it was 0%; with PRKG1, 35%. Further, the “%Inh” value with PRKG2, in the test with PRKR, with PRKX, with PRP4, with PYK2 and in the test on QSK was 0% in each case. The “%Inh” value turned out to be 9% in the test on RAF1; 3% with RET; 17% in the test with RIOK1; 53% in the test with RIOK2; 0% with RIOK3; 0% in the test with RIPK1. For the same compound, the “%Inh” value with RIPK2 is 0%; in the test with RIPK4, 4%.
